Morphology score and SARS-CoV-2 infection rate data for 30 molecules are collected here from the supplement of paper PMC13380429.

Each structure is given as a SMILES string.

Assay [1] relates to Vero E6 infected with SARS-CoV-2. Briefly: morphology score (similarity to uninfected cells); higher = more like uninfected cells. Particulars: 24 h.
For assay [2] the test system is unchanged. The experiment in a line: SARS-CoV-2 infection rate relative to infected DMSO; higher = more infection, active = 60 or less. The settings on record: 24 h.

`Oc1ccc2c(c1)CC[C@H](c1ccccc1)[C@@H]2c1ccc(OCCN2CCCC2)cc1` [lasofoxifene] (0.833333 µM) showed a morphology score in assay [1] of 0.106. Besides, the SARS-CoV-2 infection rate in assay [2] was 97% (inactive).

In assay [1], `CCOC(N)=O` [urethane] (10 µM) displayed a morphology score of -0.0716. Also, in assay [2], the SARS-CoV-2 infection rate was 106% (inactive).

In assay [1], `CNC(=O)c1cc(Oc2ccc(NC(=O)Nc3ccc(Cl)c(C(F)(F)F)c3)c(F)c2)ccn1` [regorafenib] (0.833333 µM) gave a morphology score of 0.0372. In addition, the SARS-CoV-2 infection rate in assay [2] was 110% (inactive).

For `CC(C)NCC(O)c1ccccc1Cl` (stereo not given) [clorprenaline] (10 µM), in assay [1], the morphology score stood at 0.125. In addition, in assay [2], the SARS-CoV-2 infection rate was 96.5% (inactive).

Regarding `Nc1nc2c(ncn2[C@@H]2O[C@H](CO)[C@@H](O)[C@H]2O)c(=O)[nH]1` [guanosine] (10 µM), in assay [1], the morphology score worked out at 0.0982. Moreover, in assay [2], the SARS-CoV-2 infection rate was 106% (inactive).

In assay [1], `O=C(NO)c1ccc2[nH]c(=O)c(CCCc3ccccc3)nc2c1` (10 µM) yielded a morphology score of -0.0251. In addition, the SARS-CoV-2 infection rate in assay [2] was 100% (inactive).

In the case of `CCCCCCc1ccc(O)cc1O.Nc1c2ccccc2nc2ccccc12` [acrisorcin] (0.833333 µM), the morphology score in assay [1] worked out at 0.293. Moreover, the SARS-CoV-2 infection rate in assay [2] is 97% (inactive).

With `CCCCCCCCCCCCCCCC[N+](C)(C)Cc1ccccc1` [benzyldimethylhexadecylammonium] (10 µM), the morphology score in assay [1] was 0.298. Moreover, the SARS-CoV-2 infection rate in assay [2] is 80% (inactive).

Molecule `OCc1c[nH]c2ccccc12` [indole-3-carbinol] (10 µM) returned a morphology score in assay [1] of 0.0621. Moreover, the SARS-CoV-2 infection rate in assay [2] was 94.5% (inactive).

As for `CN(c1nccc(=O)[nH]1)C1CCN(c2nc3ccccc3n2Cc2ccc(F)cc2)CC1` [mizolastine] (10 µM), the morphology score in assay [1] was found to be 0.211. In assay [2], the SARS-CoV-2 infection rate is 106% (inactive).

Regarding `Cc1c(-c2cnccn2)ssc1=S` [oltipraz] (10 µM), in assay [1], the morphology score is -0.0383. In assay [2], the SARS-CoV-2 infection rate is 109% (inactive).

In assay [1], `COc1ccc(-c2cc(=S)ss2)cc1` [anethole-trithione] (10 µM) showed a morphology score of 0.0605. In addition, the SARS-CoV-2 infection rate in assay [2] was 104% (inactive).

`C=CCN1CC[C@]2(C)c3cc(O)ccc3C[C@H]1[C@H]2C` (10 µM) had a morphology score in assay [1] of 0.112. Besides, the SARS-CoV-2 infection rate in assay [2] is 102% (inactive).

In turn, `Cn1cnc2c1c(=O)[nH]c(=O)n2C` [theobromine] (10 µM) registered a morphology score in assay [1] of 0.00515. Also, the SARS-CoV-2 infection rate in assay [2] was 108% (inactive).

Regarding `CC(=O)OCC1=C(C(=O)O)N2C(=O)[C@@H](NC(=O)Cc3cccs3)[C@H]2SC1` [cephalothin] (10 µM), in assay [1], the morphology score is -0.0126. Besides, the SARS-CoV-2 infection rate in assay [2] is 102% (inactive).

Take `COc1cc2c(CCNC(C)=O)c[nH]c2cc1Cl` [6-chloromelatonin] (10 µM): in assay [1], the morphology score was 0.0228. For the same molecule, in assay [2], the SARS-CoV-2 infection rate was 104% (inactive).

In the case of `O=C1C(Cl)=C(NCCN2CCOCC2)C(=O)c2ncccc21` (0.833333 µM), in assay [1], the morphology score was found to be 0.143. Moreover, the SARS-CoV-2 infection rate in assay [2] was 94% (inactive).

The molecule `Cc1ccccc1N1CCN(S(=O)(=O)C[C@]23CC[C@H](C[C@@H]2NC(=O)[C@@H](N)CCS(C)(=O)=O)C3(C)C)CC1` (10 µM) had a morphology score in assay [1] of 0.049. Further, the SARS-CoV-2 infection rate in assay [2] is 95% (inactive).

`CCCCCC(C)N` (stereo not given) [tuaminoheptane] (10 µM) registered a morphology score in assay [1] of -0.092. The SARS-CoV-2 infection rate in assay [2] was 109% (inactive).

As to `C[C@H](Nc1ncnc2nc[nH]c12)c1cc2cccc(Cl)c2c(=O)n1-c1ccccc1` [duvelisib] (0.833333 µM), the morphology score in assay [1] was found to be 0.0653. For the same molecule, in assay [2], the SARS-CoV-2 infection rate was 99% (inactive).

`CC(=O)Oc1cc(C(F)(F)F)ccc1C(=O)O` [triflusal] (10 µM) returned a morphology score in assay [1] of 0.126. For the same molecule, the SARS-CoV-2 infection rate in assay [2] is 102% (inactive).

In assay [1], `C[C@@H](O)[C@H]1C(=O)N2C(C(=O)[O-])=C(SC3Cn4cnc[n+]4C3)[C@H](C)[C@H]12` (stereo not given in full) [biapenem] (10 µM) gave a morphology score of -0.0332. For the same molecule, the SARS-CoV-2 infection rate in assay [2] is 99.5% (inactive).

In assay [1], `CONC(=N)c1ccc(-c2ccc(-c3ccc(C(=N)NOC)cc3)o2)cc1` [pafuramidine] (10 µM) showed a morphology score of 0.0672. For the same molecule, the SARS-CoV-2 infection rate in assay [2] is 106% (inactive).

As to `Nc1nc(-c2ccc(Cl)c(Cl)c2)c(-c2ccncc2)s1` (10 µM), in assay [1], the morphology score was found to be 0.37. For the same molecule, the SARS-CoV-2 infection rate in assay [2] was 99.5% (inactive).

Turning to `CN1C(=O)N(c2ccc(C#N)c(C(F)(F)F)c2)C(=O)[C@]1(CO)c1ccccc1` [GLPG0492-R-enantiomer] (10 µM), the morphology score in assay [1] is -0.00354. For the same molecule, in assay [2], the SARS-CoV-2 infection rate is 104% (inactive).

Molecule `O=C(Nc1ccccc1)[C@]12C[C@H]1/C(=N\O)c1ccccc1O2` (10 µM) gave a morphology score in assay [1] of 0.246. Further, in assay [2], the SARS-CoV-2 infection rate is 79% (inactive).

Molecule `CC[C@H](NC(=O)c1c(C)c(-c2ccccc2)nc2ccccc12)c1ccccc1` (10 µM) yielded a morphology score in assay [1] of 0.0423. For the same molecule, the SARS-CoV-2 infection rate in assay [2] was 101% (inactive).

Consider `CN(C)c1ccc(/C=C2\C(=O)Nc3ccccc32)cc1` (10 µM), for which, in assay [1], the morphology score came out at 0.175. Moreover, the SARS-CoV-2 infection rate in assay [2] was 101% (inactive).

As for `CSCC[C@H](NC(=O)[C@H](Cc1ccccc1)NC(=O)CNC(=O)CNC(=O)[C@@H](N)Cc1ccc(O)cc1)C(=O)O` [metenkephalin] (10 µM), the morphology score in assay [1] came out at 0.247. Also, the SARS-CoV-2 infection rate in assay [2] is 91% (inactive).

In the case of `Cc1nc2c([nH]1)-c1ccccc1N(C(=O)c1ccc(NC(=O)c3ccccc3-c3ccccc3)cc1)CC2` [conivaptan] (10 µM), the morphology score in assay [1] worked out at 0.193. The SARS-CoV-2 infection rate in assay [2] is 107% (inactive).
